# Screens as filed in PubChem BioAssay.
# FadD28 binding – inhibitors of Mycobacterium tuberculosis FadD28 bisubstrate binding | inhibition, % at 12.5 µM | FadD28 bisubstrate probe binding, fluorescence polarization | 0.22% of 360,000 active; in the data active means inhibition above about 8.5%, passing the limit was not always enough
# UGM FP inh – inhibitors of M. tuberculosis UDP-galactopyranose mutase; P9WIQ1; inhibition, % at 10 µM; 0.06% of 320,000 active; purified UGM, fluorescence polarization probe displacement; in the data active means inhibition above about 10%, passing the limit was not always enough
# Mtb hypoxia inh – reduces hypoxia-regulated biosensor signal in M. tuberculosis. M. tuberculosis hypoxia-regulated fluorescent reporter, fluorescence. fluorescence inhibition, % (test concentration not listed). 0.1% of 300,000 active. AID 1159583; in the data active means fluorescence inhibition mostly above about 23%, no sharp cut-off; inactive means mostly below about 17%
# FBA Mtb inh – Mtb fructose-bisphosphate aldolase inhibition; AID 588726; 2.3% of 360,000 active; inhibition, % at 1 µM; purified M. tuberculosis FBA, fluorescence read-out
# Target sequence (P9WQA3 whole entry, looked up): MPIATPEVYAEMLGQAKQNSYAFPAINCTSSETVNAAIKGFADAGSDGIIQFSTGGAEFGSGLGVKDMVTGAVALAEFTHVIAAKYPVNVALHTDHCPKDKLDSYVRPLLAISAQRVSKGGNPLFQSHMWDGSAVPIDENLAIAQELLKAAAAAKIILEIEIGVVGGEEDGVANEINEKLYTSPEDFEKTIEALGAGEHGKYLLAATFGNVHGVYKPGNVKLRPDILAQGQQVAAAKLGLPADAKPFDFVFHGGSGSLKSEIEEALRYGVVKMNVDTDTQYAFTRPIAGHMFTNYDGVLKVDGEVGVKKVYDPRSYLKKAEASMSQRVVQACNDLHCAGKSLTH
# GDH-TPI counter-1 – inhibits GDH-TPI coupling enzymes, artifact for Mtb FBA screen; 1.2% of 360,000 active; inhibition, % at 4.8 µM; AID 588335; GDH-TPI coupled enzyme counterscreen, NADH absorbance; in the data active means inhibition above about 30%
# Rv3671c protease – inhibitors of M. tuberculosis serine protease Rv3671c; P9WHR9; inhibition, % at 5.96 µM; 0.048% of 320,000 active; in the data active means inhibition above about 38%;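 further: extracellular domain of Rv3671c used as enzyme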
# Mtb FBA inh conf – confirmation of M. tuberculosis fructose-bisphosphate aldolase inhibitors. AID 651616. 78% of 5,600 active. inhibition, % at 1 µM. purified M. tuberculosis FBA, fluorescence read-out. shares compounds with FBA Mtb inh
# GDH-TPI counter-2 – counter-screen for M. tuberculosis FBA inhibitors: GDH-TPI coupled enzyme inhibition; shares compounds with FBA Mtb inh; GDH-TPI coupled enzyme counterscreen, fluorescence; inhibition, % at 1 µM; 81% of 5,600 active; in the data active means inhibition above about 10%
# GDH-TPI DR – inhibits GDH-TPI coupling enzymes in dose response. 79% of 170 active. shares compounds with FBA Mtb inh. GDH-TPI coupled enzyme assay, fluorescence, artifact counterscreen. IC50, µM; call rule not given here
# Hits are given with their value; 0 = inactive; - = no result given; + = active, no number. Compounds with a hit are over-represented: about 3.5% of the library has one in this group of screens. Unless noted, no stated cut-off is given here; in the data, active means inhibition above about 27%; inactive means the rest.
SMILES,FadD28 binding,UGM FP inh,Mtb hypoxia inh,FBA Mtb inh,GDH-TPI counter-1,Rv3671c protease,Mtb FBA inh conf,GDH-TPI counter-2,others
CC(=O)NCCNC(=O)C1Cc2c(-c3ccc4c(c3)OCO4)ccnc2O1 (configuration not stated),0,-,-,64.8,0,-,0,0,GDH-TPI DR=2.91
Brc1ccc(-c2nnc(-c3ccco3)o2)cc1,0,0,0,59.8,0,0,149.1,145.3,
Cc1nn(-c2ccc(F)cc2)c2sc(C(=O)OC3CCOC3=O)cc12 (configuration not stated),0,0,-,86,0,0,74,59,
NC(=O)COc1ccc2oc(-c3ccccc3)cc(=O)c2c1,0,-,0,77,0,-,0,0,
Nc1c(C(O)(C(F)(F)F)C(F)(F)F)ccc2ccccc12,0,-,0,28.3,0,-,0,11.2,
OC(c1cccc(Cl)c1)c1ncc(-c2cccc3ccccc23)[nH]1 (configuration not stated),0,-,-,36.6,0,-,145.9,103.3,
CN1c2ccsc2C(=NNc2ccccc2)CS1(=O)=O,-,-,0,-,-,-,-,-,
O=C(Cc1ccccc1)NCC(=O)NN=Cc1cccnc1,-,-,0,-,-,-,-,-,
O=C(O)C1Nc2c(Cl)cc(Cl)c(Cl)c2C2C=CCC12 (configuration not stated),0,0,0,0,0,0,-,-,
CCOC(=O)c1cn2nc(Oc3ccccc3)ccc2n1,0,0,0,0,0,0,-,-,
COc1cc(C=NNC(=O)c2[nH]nc3c2CCc2ccccc2-3)ccc1O,-,-,0,-,-,-,-,-,
O=C(COc1ccc2ccc(=O)oc2c1)N1CCN(c2ccccc2)CC1,0,0,0,27,0,0,78,53,
Cc1[nH]c2ccc(C(=O)N3CCN(c4ccc(F)cc4)CC3)cc2c1C,0,0,0,30,0,0,158,120,
CCCCN(CC)CCCNC(=O)c1cc2cc3ccc(C)cc3nc2o1,0,0,0,95,35,0,78,70,
CCOC(=O)Cc1cc(=O)n2[nH]c(-c3ccccc3)c(-c3ccccc3)c2n1,0,0,0,43,0,0,81,67,
COc1cc(-c2nc(C(=O)NCC3CCCO3)cc3c2[nH]c2ccccc23)cc(OC)c1OC (configuration not stated),0,0,-,38,0,0,60,50,
COc1cccc2[nH]c(C(=O)NCC3CCCO3)cc12 (configuration not stated),0,0,0,32,0,0,126,97,
Cc1cc(=O)oc2cc(OCC(=O)NCCCN3CCOCC3)ccc12,0,0,-,0,0,0,-,-,
COc1ccc(-c2ccc3nnc(SCC(N)=O)n3n2)cc1,0,0,0,29,0,0,85,60,
Cn1c(=N)c(S(=O)(=O)c2ccccc2)cc2c(=O)n3ccccc3nc21,0,0,-,60.3,0,0,71.2,53.6,
CCOc1ccc(C2C=C(c3ccc(F)cc3)Nc3ncnn32)cc1 (configuration not stated),0,0,0,31.1,0,0,146.3,100.0,
N#C/C(=C\c1cccs1)Sc1nc2ccccc2s1,0,0,-,101,0,0,0,0,
COc1ccc(O)c(C=NNC(=O)CCn2nnc3ccccc32)c1,-,-,0,-,-,-,-,-,
O=c1c(=Cc2ccc(O)cc2)sc2nc(-c3ccccc3)c(-c3ccccc3)n12,-,-,0,-,-,-,-,-,
Cn1cc(-c2ccc(C(=O)NCc3cccc(Cl)c3)c3occc23)cn1,0,-,-,41.6,0,-,0,0,
SMILES,FadD28 binding,UGM FP inh,Mtb hypoxia inh,FBA Mtb inh,GDH-TPI counter-1,Rv3671c protease,Mtb FBA inh conf,GDH-TPI counter-2,others
CC(=NNC(=O)c1ccc(Cl)cc1)c1ccc(Br)s1,-,-,0,-,-,-,-,-,
CCOC(=O)CCC(C)=NN=C1SC(CC(=O)O)C(=O)N1c1ccccc1 (configuration not stated),-,-,0,-,-,-,-,-,
COc1ccccc1C=Nn1c(C)nnc1-n1nc(C)cc1C,-,-,0,-,-,-,-,-,
COc1ccc(-c2cc(-c3cccnc3)c(C#N)c(N)n2)cc1,0,0,0,71,0,0,135,106,
COc1ccc(Cc2c(-c3ccc(OC)c(OC)c3)nc3ccc(C)cn23)c(C)c1,0,-,-,31,-,-,54,43,
CC(=NNC(=O)CCCOc1ccc(Cl)cc1Cl)c1ccc(C)o1,-,-,0,-,-,-,-,-,
COc1cc(C=NNC(=O)Cc2cccs2)c([N+](=O)[O-])cc1OC,-,-,0,-,-,-,-,-,
O=C(NCC1CCCO1)C1c2ccccc2C(=O)N1C1CCCCCC1 (configuration not stated),0,0,0,41.4,0,0,111.6,97.2,
